Laboratory results as given in PubChem BioAssay (NCI).
About 79,000 compounds went through this panel and 15% of them were active in at least one assay; those are over-represented in the sample as a whole. No stated cut-off is given here; in the data, active means growth inhibition above about 70%; inactive means the rest.

How the values were obtained:
[1] = NCI Yeast Anticancer Drug Screen. Data for the rad50 strain (AID 155);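 further: 0% = growth of vehicle-only cultures of the same strain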; conditions: S. cerevisiae rad50 strain growth inhibition; at 50.0 µM; active compounds read high
Outline: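 Compounds were tested on a yeast strain with an engineered DNA damage repair alteration; the reported value is growth inhibition normalised to vehicle treatment.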

[2] = NCI Yeast Anticancer Drug Screen. Data for the mec2-1 strain (AID 157); conditions: S. cerevisiae mec2-1 strain, at 50.0 µM, active compounds read high
Outline: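 Each compound was tested on mec2-1 yeast, a strain altered in DNA damage repair or cell cycle control. Growth inhibition is reported relative to vehicle.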

[3] = NCI Yeast Anticancer Drug Screen. Data for the sgs1 mgt1 strain (AID 161);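 further: 0% = growth of cultures given vehicle only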; conditions: S. cerevisiae sgs1 mgt1 strain, at 50.0 µM, active compounds read high
Outline: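 Inhibition of yeast growth, normalised to vehicle-treated controls, is reported for a strain bearing genetic alterations in DNA damage repair.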

[4] = NCI Yeast Anticancer Drug Screen. Data for the cln2 rad14 strain (AID 165);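 further: 0% = growth equal to vehicle treated cultures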; conditions: S. cerevisiae cln2 rad14 strain, at 50.0 µM, active compounds read high
Outline: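 Test compounds were added to cln2 rad14 yeast cultures; inhibition of growth was then determined by comparison with vehicle treatment.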

[5] = NCI Yeast Anticancer Drug Screen. Data for the bub3 strain (AID 167); conditions: S. cerevisiae bub3 mutant strain, at 50.0 µM, active compounds read high
Outline: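 Growth of a checkpoint-deficient yeast mutant is measured after compound exposure. Values represent inhibition relative to vehicle.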

[6] = NCI Yeast Anticancer Drug Screen. Data for the mlh1 rad18 strain (AID 175); conditions: S. cerevisiae mlh1 rad18 strain growth inhibition; at 50.0 µM; active compounds read high
Outline: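 Inhibition values reflect reduced growth of mutant yeast versus vehicle-treated controls following compound exposure; the mutations affect DNA damage repair.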

Measured: growth inhibition

CC1(C)CC(=O)C(C(c2ccc3c(c2)CCC3)C2C(=O)CC(C)(C)CC2=O)C(=O)C1
inactive: [1] -18.1% | [2] -27.9% | [3] -31.1% | [4] 23.9% | [5] -26.3% | [6] -21.4%

COc1cc2c(c3c1CCC(C)(C)O3)Cc1c(cc(OC)c(OC)c1CCC(C)(C)O)O2
inactive: [1] 41.8% | [2] -3.9% | [3] 3.6% | [4] 0.4% | [5] 3% | [6] 7.6%

N#CC(C#N)=C(O)/C(=C/c1ccc(Cl)cc1Cl)NC(=O)c1ccccc1
inactive: [1] 9.4% | [2] 1.15% | [3] -7.9% | [4] 7.9% | [5] -13.3% | [6] 14.3%

CC(C)(O)/C=C\P(C)(=O)c1ccccc1 (stereo unspecified)
inactive: [1] -30.9% | [2] -21.9% | [3] -4.7% | [4] 9.85% | [5] -32.5% | [6] -31.4%

O=S1(=O)CS/C(=N/C(=S)N(Cc2ccccc2)Cc2ccccc2)N1c1ccccc1
inactive: [1] 43% | [2] 14% | [3] 35.1% | [4] 24.8% | [5] -3.85% | [6] 29.6%

OCC1C=Cc2ccccc21 (stereo unspecified)
inactive: [1] -3.8% | [2] 0.65% | [3] -0.6% | [4] 2.15% | [5] 14.5% | [6] -2.4%

O=C(O)c1ccccc1SC(Sc1ccccc1C(=O)O)c1ccccc1
inactive: [1] -11.8% | [2] -10.7% | [3] -2.35% | [4] -7.85% | [5] 12.1% | [6] 10.6%

CCCC12C=C(OC)C(=O)C=C1OC(c1cc(OC)c(OC)c(OC)c1)C2C (stereo unspecified)
inactive: [1] -14.8% | [2] -23.4% | [3] -18.8% | [4] -4.45% | [5] -6.8% | [6] -13.4%

CC(=O)OCc1cc(=O)n2c([nH]c3ccccc32)c1C#N
inactive: [1] 11.1% | [2] 10.6% | [3] -24.6% | [4] -15.5% | [5] -26.3% | [6] -2.6%

Cc1ccccc1NC(=O)/C=C\C(=O)O
inactive: [1] 8.9% | [2] -10.3% | [3] -0.7% | [4] 10.1% | [5] -14.4% | [6] 10.2%

C[N+](C)(C)CC(O)CC#N (stereo unspecified)
inactive: [1] -2.25% | [2] 1.75% | [3] -4% | [4] -8.35% | [5] 0.55% | [6] -1.8%

CC(=O)OC(C)C1(C)CCC2CCCC(C)(C)C2C1 (stereo unspecified)
inactive: [1] -6.4% | [2] -5.15% | [3] -11.9% | [4] 0.7% | [5] 9.45% | [6] -13.7%

C=CCCCCCCCCCCCCCCCCCC
inactive: [1] -3.55% | [2] -3.8% | [3] 2.8% | [4] 5.9% | [5] -5.3% | [6] 6.2%

C(=C/c1ccc(-c2ccccc2)cc1)/c1ccc(-c2ccccc2)cc1
inactive: [1] -4.5% | [2] -13.4% | [3] 11.2% | [4] -23.3% | [5] 24.4% | [6] -2.45%

Cn1c(Cc2ccccc2)c([N+](=O)[O-])c(=O)n(C)c1=O
inactive: [1] -0.2% | [2] -5.25% | [3] -2.1% | [4] -8.2% | [5] -6.35% | [6] -2.4%

O=c1cn[nH]c2c(Br)cc(Br)cc12
inactive: [1] 12% | [2] -0.3% | [3] -1.6% | [4] 2.65% | [5] -9.9% | [6] 16.4%

CCOC(=O)CC1=Nc2ccccc2SC1
inactive: [1] -28.4% | [2] -31.2% | [3] -14.8% | [4] -12.8% | [5] -22.6% | [6] -28.6%

N#CCc1c(-c2ccccc2)n(S(=O)(=O)c2ccccc2)c2ccccc12
inactive: [1] 4.45% | [2] -2.55% | [3] -20.6% | [4] 8.45% | [5] -9.9% | [6] -5.3%

CCOP(=O)(OCC)C(C)(CC)NC1=NC(C(F)(F)F)(C(F)(F)F)NC(=O)N1 (stereo unspecified)
inactive: [1] -2.2% | [2] -10.2% | [3] -3.3% | [4] 1% | [5] -0.5% | [6] -0.15%

CC(=O)NC(Cc1ccc(C)cc1)C(=O)O (stereo unspecified)
inactive: [1] 3.35% | [2] -3.75% | [3] 20.1% | [4] -3.5% | [5] -3.05% | [6] 1.7%

Cc1ccc2nccc(C)c2c1
inactive: [1] -27.8% | [2] -45.1% | [3] -19.6% | [4] -14.7% | [5] -27.6% | [6] -7.8%
